From PubChem BioAssay (Tox21)
Inconclusive results are not listed. Activity calls are given as the source filed them. Unless noted, calls come from the whole dose curve; as a rule, active = well fitted curve in the direction sought with a large enough effect in the repeat runs; inconclusive = weak or mixed curves; inactive = no such curve, though single readings can be large; an effect the other way counts as inactive or inconclusive.

How the values were obtained:
[1] = qHTS assay to identify small molecule antagonists of the estrogen related receptor (ERR) signaling pathway from Tox21 library - cell viability counter screen (AID 1224834); conditions: ERR reporter cells viability, CellTiter-Fluor, 17.5 h; series mostly up to 92.4 µM; note: nearly all actives have a fitted effect of over 30% in size
Summary of the method: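 ERR reporter cells were plated 6 h before compound addition, then exposed to test compounds in DMSO for 17.5 h at 37 C. Viability was read as CellTiter-Fluor fluorescence after a 30-minute incubation at 37 C.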

[2] = target: Luciferin 4-monooxygenase (Photinus pyralis) (UniProt P08659); assay: qHTS assay to identify small molecule inhibitors of firefly luciferase (AID 1224835); note: nearly all actives have a fitted effect of over 25% in size; conditions: purified P. pyralis luciferase, luminescence inhibition; series mostly up to 115 µM
Chain of Luciferin 4-monooxygenase (Photinus pyralis) (P08659 whole entry, looked up): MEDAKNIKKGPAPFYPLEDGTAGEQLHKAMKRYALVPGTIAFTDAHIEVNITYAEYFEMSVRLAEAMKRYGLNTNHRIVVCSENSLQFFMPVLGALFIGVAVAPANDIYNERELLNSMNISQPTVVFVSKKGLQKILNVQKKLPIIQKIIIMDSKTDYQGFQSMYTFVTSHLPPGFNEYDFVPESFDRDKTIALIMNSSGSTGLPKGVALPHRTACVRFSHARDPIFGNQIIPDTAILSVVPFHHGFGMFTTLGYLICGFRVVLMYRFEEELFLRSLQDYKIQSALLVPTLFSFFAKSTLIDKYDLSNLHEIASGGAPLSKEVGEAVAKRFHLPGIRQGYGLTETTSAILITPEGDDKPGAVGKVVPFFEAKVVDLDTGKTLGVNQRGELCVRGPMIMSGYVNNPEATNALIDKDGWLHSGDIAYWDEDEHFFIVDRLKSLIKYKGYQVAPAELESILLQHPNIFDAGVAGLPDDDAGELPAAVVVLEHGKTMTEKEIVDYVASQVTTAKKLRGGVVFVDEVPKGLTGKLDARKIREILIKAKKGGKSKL
Summary of the method: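 Quantitative HTS format; KM concentrations of both substrates. Purified P. pyralis FLuc activity quantified from luminescence images.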

[3] = qHTS assay to identify small molecule agonists of the constitutive androstane receptor (CAR) signaling pathway - cell viability counter screen (AID 1224836); conditions: HepG2-CYP2B6-hCAR viability, CellTiter-Fluor, 23 h, PK11195 added to every well; series mostly up to 92.4 µM; note: nearly all actives have a fitted effect of over 45% in size
Summary of the method: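 Compound titrations (15 concentrations) went onto HepG2-CYP2B6-hCAR cells 4 h after seeding, alongside PK11195 at a final 0.75 uM; a 23 h, 37 C/5% CO2 incubation preceded CellTiter-Fluor viability measurement.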

[4] = qHTS assay to identify small molecule antagonists of the constitutive androstane receptor (CAR) signaling pathway - cell viability counter screen (AID 1224837); conditions: HepG2-CYP2B6-hCAR viability, CellTiter-Fluor, 23 h, co-treated with 50 nM CITCO; series mostly up to 92.4 µM; note: nearly all actives have a fitted effect of over 45% in size
Summary of the method: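 HepG2 cells stably expressing hCAR and a CYP2B6-2.2kb reporter were plated and pre-incubated 4 hr at 37 C/5% CO2, then given compounds at 15 concentrations plus 50 nM CITCO (final). After 23 hr, viability was read by CellTiter-Fluor fluorescence.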

[5] = qHTS assay to identify small molecule antagonists of the estrogen related receptor signaling pathway with the pleiotropic PPARgamma coactivator (PGC) from Tox21 10K library - cell viability counter screen (AID 1224840; active = well fitted cell-killing curve with a large enough effect in the repeat runs, not every such curve was filed as active; note: nearly all actives have a fitted effect of over 40% in size); conditions: PGC/ERR reporter cells viability, CellTiter-Fluor, 17.5 h; series mostly up to 92.4 µM
Summary of the method: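 PGC/ERR cells were seeded at 2,000 cells/well and left 6 hours at 37 C/5% CO2 before pin-tool addition of compounds in DMSO. After 17.5 hours at 37 C, CellTiter-Fluor was added and fluorescence read 30 minutes later.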

[6] = target: Thyrotropin receptor (Homo sapiens) (UniProt P16473); assay: qHTS assay to identify small molecule agonists of the thyroid stimulating hormone receptor (TSHR) signaling pathway (AID 1224843; calls by dose curve; note: nearly all actives have a fitted effect of over 45% in size); conditions: TSHR-HEK293 cells, cAMP HTRF, agonist mode, 30 min; series mostly up to 92.4 µM
Chain of Thyrotropin receptor (Homo sapiens) (P16473 whole entry, looked up): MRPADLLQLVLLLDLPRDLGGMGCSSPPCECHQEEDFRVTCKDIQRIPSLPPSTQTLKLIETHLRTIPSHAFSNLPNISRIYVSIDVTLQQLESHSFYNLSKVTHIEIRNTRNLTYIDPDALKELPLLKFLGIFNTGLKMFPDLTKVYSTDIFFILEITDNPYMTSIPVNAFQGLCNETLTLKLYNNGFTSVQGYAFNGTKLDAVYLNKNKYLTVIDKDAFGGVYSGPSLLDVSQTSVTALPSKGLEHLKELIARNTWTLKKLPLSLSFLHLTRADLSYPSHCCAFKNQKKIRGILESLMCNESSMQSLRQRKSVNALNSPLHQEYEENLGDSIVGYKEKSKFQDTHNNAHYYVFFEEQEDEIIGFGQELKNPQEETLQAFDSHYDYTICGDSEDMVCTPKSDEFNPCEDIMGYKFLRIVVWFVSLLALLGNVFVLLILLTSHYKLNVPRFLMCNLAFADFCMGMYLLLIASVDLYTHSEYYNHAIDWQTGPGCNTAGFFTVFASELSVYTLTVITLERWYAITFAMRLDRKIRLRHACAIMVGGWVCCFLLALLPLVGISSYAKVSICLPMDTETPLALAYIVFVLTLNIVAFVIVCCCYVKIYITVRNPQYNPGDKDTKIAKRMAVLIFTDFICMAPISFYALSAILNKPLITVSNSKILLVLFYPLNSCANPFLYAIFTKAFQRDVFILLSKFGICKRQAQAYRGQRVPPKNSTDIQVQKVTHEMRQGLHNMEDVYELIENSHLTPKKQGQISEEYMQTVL
Summary of the method: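 Cell line HEK293 with TSHR; density 800/well. Exposure 30 min RT. Readout HTRF cAMP (cAMP-d2/anti-cAMP-cryptate), 1 h RT before reading.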

[7] = target: Nuclear receptor subfamily 1 group I member 3 (Homo sapiens) (UniProt Q14994); assay: qHTS assay to identify small molecule agonists of the constitutive androstane receptor (CAR) signaling pathway (AID 1224839); conditions: HepG2 hCAR CYP2B6-luciferase, agonist mode, 24 h; series mostly up to 92.4 µM; note: nearly all actives have a fitted effect of over 15% in size; note: potency is the fitted concentration of half-maximal effect;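 for activation: HepG2 cells stably carrying human CAR and a CYP2B6 luciferase reporter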
Chain of Nuclear receptor subfamily 1 group I member 3 (Homo sapiens) (Q14994 whole entry, looked up): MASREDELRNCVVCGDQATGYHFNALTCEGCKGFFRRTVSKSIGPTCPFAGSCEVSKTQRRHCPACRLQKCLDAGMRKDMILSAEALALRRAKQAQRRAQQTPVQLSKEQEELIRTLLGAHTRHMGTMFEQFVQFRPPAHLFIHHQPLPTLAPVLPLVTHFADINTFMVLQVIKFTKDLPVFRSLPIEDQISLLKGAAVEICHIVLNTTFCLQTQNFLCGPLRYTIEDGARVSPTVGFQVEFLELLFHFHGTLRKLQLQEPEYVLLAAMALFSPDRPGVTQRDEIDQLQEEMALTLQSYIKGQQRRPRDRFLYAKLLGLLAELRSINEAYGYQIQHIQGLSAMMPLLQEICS
Summary of the method: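 In this screen, CAR-driven CYP2B6 promoter activity is measured by luminescence in HepG2-CYP2B6-hCAR cells after 24 h with test compounds and 0.75 uM PK11195 (final concentration).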

[8] = qHTS assay to identify small molecule antagonists of the estrogen related receptor signaling pathway with the pleiotropic PPARgamma coactivator (PGC) from Tox21 10K library (AID 1224841; call rule not given here; note: actives are mostly falling curves and most rising ones were filed inactive; nearly all actives have a fitted effect of over 50% in size); conditions: PGC/ERR reporter cell line, ONE-Glo luciferase, 18 h; series mostly up to 92.4 µM
Summary of the method: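 PGC/ERR reporter cells were seeded at 2,000 cells/well and held 6 hours at 37 C/5% CO2 before pin-tool addition of compounds in DMSO. After 18 hours at 37 C, One-Glo was added and luminescence read after 30 minutes at room temperature.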

[9] = qHTS assay to identify small molecule agonists of the estrogen related receptor signaling pathway with the pleiotropic PPARgamma coactivator (PGC) from Tox21 10K library (AID 1224842); conditions: PGC/ERR reporter cell line, luciferase ONE-Glo, 18 h; series mostly up to 92.4 µM; note: nearly all actives have a fitted effect of over 15% in size
Summary of the method: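 PGC/ERR reporter cells (NTP line) were seeded 2,000 per well, rested 6 h at 37 C/5% CO2, then pin-dosed with compounds in DMSO for 18 h at 37 C; luciferase read by One-Glo luminescence after 30 min at room temperature.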
% is set by controls: 0 for no effect and ±100 for the full control effect.

O=C(Oc1ccc(Br)cc1)N1CCN2CCC1CC2
inactive: Potency [1] | Potency [2] | Potency [3] | Potency [4] | Potency [5] | Potency [6]

Cc1ncc(CNC(=O)N(CCCl)N=O)c(N)n1
inactive: Potency [1] | Potency [2] | Potency [3] | Potency [4] | Potency [5] | Potency [6]

CN1CCC(O)(c2ccc(F)cc2)C(C(=O)c2ccc(F)cc2)C1 (configuration not stated)
inactive: Potency [1] | Potency [2] | Potency [3] | Potency [4] | Potency [7] | Potency [8] | outcome [9] | Potency [6]

O=C1c2ccccc2C(=O)c2ccccc21
inactive: viability change, negative = cytotoxic [1] 0.548% [at 19 µM] | activity change, negative = inhibition [2] 3.8% [at 23.6 µM] | viability change, negative = cytotoxic [3] 5.88% [at 19 µM] | activity change, negative = cytotoxicity [4] 4.8% [at 19 µM] | viability change, negative = cytotoxic [5] 4.21% [at 19 µM] | activity, negative = inhibition [8] 16.6% [at 19 µM] | activation [9] 5.32% [at 19 µM] | activation [6] -2.19% [at 19 µM]

CC(C(O)c1ccccc1)N(C)C/C=C/c1ccccc1 (configuration not stated)
inactive: Potency [1] | Potency [2] | Potency [3] | Potency [4] | Potency [7] | Potency [6]

C#C[C@]1(O)C=C[C@H]2[C@@H]3CCC4=CC(=O)CC[C@@H]4[C@H]3CC[C@@]21CC
inactive: Potency [1] | Potency [2] | Potency [3] | Potency [4] | Potency [5]

CC(CCc1ccccc1)NC(C)C(O)c1ccc(O)cc1 (configuration not stated)
inactive: Potency [1] | Potency [2] | Potency [3] | Potency [4] | Potency [7] | Potency [5] | Potency [6]

N#CCNCC#N
inactive: Potency [1] | Potency [2] | Potency [3] | Potency [4] | Potency [7] | Potency [8] | outcome [9] | Potency [6]

[O]=[Cd]
inactive: Potency [1] | Potency [2] | Potency [3] | Potency [4] | Potency [5] | outcome [9] | Potency [6]

OCCBr
inactive: Potency [1] | Potency [2] | Potency [3] | Potency [4] | Potency [5] | Potency [6]

O=C1CN=C(c2ccccc2)c2cc([N+](=O)[O-])ccc2N1
inactive: Potency [1] | Potency [2] | Potency [3] | Potency [4] | Potency [5] | Potency [8] | Potency [6]

CC1CCC(=O)O1 (configuration not stated)
inactive: Potency [1] | Potency [2] | Potency [3] | Potency [4] | Potency [5] | Potency [8] | outcome [9] | Potency [6]

CCCCP(CCCC)CCCC
inactive: Potency [1] | Potency [2] | Potency [3] | Potency [4] | Potency [5] | Potency [6]

CC(C)CC#N
inactive: Potency [1] | Potency [2] | Potency [3] | Potency [4] | Potency [5] | Potency [6]

Clc1ccccc1N1CCNCC1
inactive: Potency [1] | Potency [2] | Potency [3] | Potency [4] | Potency [5] | Potency [6]

OC(Cn1cncn1)(c1ccc(F)cc1)c1ccccc1F (configuration not stated)
inactive: Potency [1] | Potency [2] | Potency [3] | Potency [4] | Potency [5] | Potency [6]

O=C(O)C(Br)CBr (configuration not stated)
inactive: Potency [1] | Potency [2] | Potency [3] | Potency [4] | Potency [5] | Potency [6]

C=C(C)[C@@H]1CC=C(C=O)CC1
inactive: Potency [1] | Potency [2] | Potency [3] | Potency [4] | Potency [5] | Potency [8] | outcome [9] | Potency [6]

O=C1CN2CCOC2(c2ccccc2Cl)c2cc(Cl)ccc2N1 (configuration not stated)
inactive: Potency [1] | Potency [2] | Potency [3] | Potency [4] | Potency [5] | Potency [6]

CCSC(=O)N(CC)C1CCCCC1
inactive: Potency [1] | Potency [2] | Potency [3] | Potency [4] | Potency [5] | Potency [6]

CCOc1nc(C(Cl)(Cl)Cl)ns1
inactive: Potency [1] | Potency [2] | Potency [3] | Potency [4] | Potency [7] | Potency [8] | outcome [9] | Potency [6]

CCCSP(=O)(OCC)Oc1ccc(Br)cc1Cl (configuration not stated)
inactive: Potency [1] | Potency [2] | Potency [3] | Potency [4] | Potency [6]
active: Potency [7] 13.3 µM

C[C@]1(O)CC[C@H]2[C@@H]3CCC4=CC(=O)CC[C@]4(C)[C@@]3(F)[C@@H](O)C[C@@]21C
inactive: Potency [1] | Potency [2] | Potency [3] | Potency [4] | Potency [5] | Potency [6]

O=[N+]([O-])c1cc(Cl)c(Cl)c(Cl)c1
inactive: Potency [1] | Potency [2] | Potency [3] | Potency [4] | Potency [7] | Potency [6]

OCCSCSCCO
inactive: Potency [1] | Potency [2] | Potency [3] | Potency [4] | Potency [7] | Potency [5] | Potency [6]

COc1ccc(C(=O)N2CCCC2=O)cc1
inactive: Potency [1] | Potency [2] | Potency [3] | Potency [4] | Potency [7] | Potency [5] | Potency [6]
